# Measured values reported in US20150359843, “P53 ACTIVATING PEPTIDES” (Agency for Science, Technology and Research, published 2015).
# Assays:
# [1] = target: p53 wt-Δ22 (C-terminal truncated, lacking 372-393) (UniProt P04637 P04637:1-371); experiment: pulldown; 36 nM RE; conditions: tags: none (CosmoBio PURE IVT); chain copies: 4 inferred; dsDNA, one strand shown
# p53 wt-FL = p53 wt-FL (UniProt P04637 P04637:1-393); experiment: pulldown; 36 nM RE; 17-fold when p53 amount doubled; conditions: tags: none (CosmoBio PURE IVT); chain copies: 4 inferred; dsDNA, one strand shown
# Chain of p53 wt-FL (P04637 whole entry, one chain of several): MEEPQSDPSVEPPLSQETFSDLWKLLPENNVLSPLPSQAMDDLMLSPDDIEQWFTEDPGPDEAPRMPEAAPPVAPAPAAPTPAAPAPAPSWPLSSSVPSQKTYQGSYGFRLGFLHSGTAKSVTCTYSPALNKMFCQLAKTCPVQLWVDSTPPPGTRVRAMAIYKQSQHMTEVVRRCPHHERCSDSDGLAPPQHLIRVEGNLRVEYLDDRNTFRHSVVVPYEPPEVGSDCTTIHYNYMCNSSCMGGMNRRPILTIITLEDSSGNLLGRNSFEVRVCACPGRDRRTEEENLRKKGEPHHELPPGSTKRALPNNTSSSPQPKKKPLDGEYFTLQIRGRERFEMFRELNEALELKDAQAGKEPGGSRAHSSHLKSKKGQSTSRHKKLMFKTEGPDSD
# Chain of p53 wt-Δ22 (C-terminal truncated, lacking 372-393) (P04637 1-371, stated change not applied, one chain of several): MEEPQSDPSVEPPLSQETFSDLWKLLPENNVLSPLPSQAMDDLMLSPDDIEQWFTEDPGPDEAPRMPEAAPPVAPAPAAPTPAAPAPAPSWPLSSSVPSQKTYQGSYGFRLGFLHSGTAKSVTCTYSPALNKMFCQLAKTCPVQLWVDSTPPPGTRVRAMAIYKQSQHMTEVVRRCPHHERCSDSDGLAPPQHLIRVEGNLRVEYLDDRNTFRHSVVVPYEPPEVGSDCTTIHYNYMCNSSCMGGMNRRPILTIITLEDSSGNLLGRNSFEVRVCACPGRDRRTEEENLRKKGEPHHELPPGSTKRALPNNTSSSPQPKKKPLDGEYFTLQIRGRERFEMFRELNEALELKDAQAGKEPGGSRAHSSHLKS
Sequence,binding signal [1] [fold over control DNA],binding signal (p53 wt-FL) [fold over control DNA]
CTTGGGAACAAGGGCATGAGCTTGTCTGGGCT,~3,
CGCGCCTGCAAGTCCTGACTTGTCCGCGGC,,~2.8
